Holding throughout (experiment): log2 fold change, soluble protein after heating vs DMSO (PISA); higher = thermal stabilisation; K562 lysate, 10 uM; active = over 0.2 and 3.5 SD of the protein, either way, in both replicates (recomputed)
Compound in assay [1]: Cc1cn(-c2cc(NC(=O)c3ccc(C)c(Nc4nccc(-c5cccnc5)n4)c3)cc(C(F)(F)F)c2)cn1 [nilotinib]
In a few lines: (§1)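 Quantification was by TMTpro 16plex LC-MS/MS with equalised channel sums, applied to the supernatant after 21,000xg for 90 min. Samples were crude K562 extract at 1 mg/mL protein in PBS pH 7.4 with 1 mM MgCl2, treated with 10 μM compound for 30 min, heated for 3 min across 48°C-58°C, pooled and brought to 0.5% NP-40 at 4°C. Values are log-two fold changes in thermal stability relative to solvent controls, from duplicates.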

Compound in assay [2]: Cc1nc(Nc2n[nH]c3c2CN(C(=O)N[C@H](CN(C)C)c2ccccc2)C3(C)C)c2sccc2n1
The essentials:
as §1

Compound in assay [3]: Cc1nc(Nc2ncc(C(=O)Nc3c(C)cccc3Cl)s2)cc(N2CCN(CCO)CC2)n1 [dasatinib]
The essentials: as §1

Compound in assay [4]: Cc1ncc(-c2ccnc(Nc3ccc(S(C)(=O)=O)cc3)n2)n1C(C)C
In a few lines:
as §1

Compound in assay [5]: Cn1cc(-c2ccc3c(c2)CCN3C(=O)Cc2cccc(C(F)(F)F)c2)c2c(N)ncnc21
In a few lines: as §1

Compound in assay [6]: Cn1cc(CNCC2CCN(c3ncc(C(=O)NO)cn3)CC2)c2ccccc21 [quisinostat]
The essentials:
as §1

Compound in assay [7]: Cn1cncc1[C@@](N)(c1ccc(Cl)cc1)c1ccc2c(c1)c(-c1cccc(Cl)c1)cc(=O)n2C [tipifarnib]
The essentials: as §1

Compound in assay [8]: NC(=O)Nc1cc(-c2cccc(F)c2)sc1C(=O)N[C@H]1CCCNC1
In a few lines:
as §1

Compound in assay [9]: NC(=O)c1cnc(N[C@@H]2CCCC[C@@H]2N)nc1Nc1cccc(-n2nccn2)c1
In a few lines: as §1

Compound in assay [10]: NC1(c2ccc(-c3nc4ccn5c(=O)[nH]nc5c4cc3-c3ccccc3)cc2)CCC1
The essentials: as §1

The full data set covers some 8,800 targets. This sample favours those with a hit. About 0.5% of all pairs of compound and target were hits. Unmarked numbers belong to inactive results.

Sequence of UniProt Q9UPY3 (Q9UPY3 whole entry, looked up): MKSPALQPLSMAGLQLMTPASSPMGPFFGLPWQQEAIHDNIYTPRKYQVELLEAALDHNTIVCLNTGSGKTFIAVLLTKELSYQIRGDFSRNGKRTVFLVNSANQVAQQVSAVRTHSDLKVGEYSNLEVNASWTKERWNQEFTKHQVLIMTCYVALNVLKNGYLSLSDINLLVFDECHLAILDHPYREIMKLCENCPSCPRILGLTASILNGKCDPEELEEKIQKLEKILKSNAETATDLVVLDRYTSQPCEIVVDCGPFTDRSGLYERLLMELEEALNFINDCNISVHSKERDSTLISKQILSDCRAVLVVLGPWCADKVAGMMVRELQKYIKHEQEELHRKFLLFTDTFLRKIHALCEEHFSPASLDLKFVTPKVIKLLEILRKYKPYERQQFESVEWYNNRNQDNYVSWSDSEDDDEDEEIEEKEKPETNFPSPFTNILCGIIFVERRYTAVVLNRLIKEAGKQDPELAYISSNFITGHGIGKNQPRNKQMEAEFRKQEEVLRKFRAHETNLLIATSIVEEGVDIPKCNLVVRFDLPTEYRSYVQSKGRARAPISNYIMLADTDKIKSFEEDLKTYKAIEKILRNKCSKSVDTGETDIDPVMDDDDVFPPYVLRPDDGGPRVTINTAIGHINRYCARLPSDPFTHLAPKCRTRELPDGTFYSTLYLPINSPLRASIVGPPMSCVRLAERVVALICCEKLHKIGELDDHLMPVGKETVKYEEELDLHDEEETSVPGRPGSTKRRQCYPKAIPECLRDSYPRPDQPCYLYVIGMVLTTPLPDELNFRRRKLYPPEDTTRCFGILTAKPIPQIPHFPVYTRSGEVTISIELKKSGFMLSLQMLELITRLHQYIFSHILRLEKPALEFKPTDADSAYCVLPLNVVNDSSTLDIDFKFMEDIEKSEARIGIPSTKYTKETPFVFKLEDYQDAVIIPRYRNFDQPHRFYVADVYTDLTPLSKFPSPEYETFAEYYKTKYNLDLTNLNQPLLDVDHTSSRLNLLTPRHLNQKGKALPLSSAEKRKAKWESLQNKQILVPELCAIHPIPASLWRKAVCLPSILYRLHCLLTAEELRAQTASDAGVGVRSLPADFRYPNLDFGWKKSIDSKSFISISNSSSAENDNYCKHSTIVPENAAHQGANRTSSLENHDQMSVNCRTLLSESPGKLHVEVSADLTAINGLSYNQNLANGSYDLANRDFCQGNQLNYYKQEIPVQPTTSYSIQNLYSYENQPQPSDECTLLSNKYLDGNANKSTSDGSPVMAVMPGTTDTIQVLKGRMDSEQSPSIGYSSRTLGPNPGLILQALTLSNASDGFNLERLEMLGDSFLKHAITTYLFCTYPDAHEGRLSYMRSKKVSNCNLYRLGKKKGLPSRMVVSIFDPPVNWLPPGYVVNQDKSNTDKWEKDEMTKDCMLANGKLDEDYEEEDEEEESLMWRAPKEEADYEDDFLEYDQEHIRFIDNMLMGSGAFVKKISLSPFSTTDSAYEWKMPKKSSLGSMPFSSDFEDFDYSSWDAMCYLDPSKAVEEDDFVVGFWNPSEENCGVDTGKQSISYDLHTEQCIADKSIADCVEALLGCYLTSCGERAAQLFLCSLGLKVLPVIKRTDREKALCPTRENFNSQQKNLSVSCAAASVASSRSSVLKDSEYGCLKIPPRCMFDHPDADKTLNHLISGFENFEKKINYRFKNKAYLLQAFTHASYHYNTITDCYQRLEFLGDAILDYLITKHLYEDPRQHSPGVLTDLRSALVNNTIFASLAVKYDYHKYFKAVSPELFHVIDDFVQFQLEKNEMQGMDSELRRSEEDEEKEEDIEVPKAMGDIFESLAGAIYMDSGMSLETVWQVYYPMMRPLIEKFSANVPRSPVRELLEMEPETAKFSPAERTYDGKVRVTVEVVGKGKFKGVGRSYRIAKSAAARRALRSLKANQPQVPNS
Sequence of UniProt Q9BQ75 (Q9BQ75 whole entry, looked up): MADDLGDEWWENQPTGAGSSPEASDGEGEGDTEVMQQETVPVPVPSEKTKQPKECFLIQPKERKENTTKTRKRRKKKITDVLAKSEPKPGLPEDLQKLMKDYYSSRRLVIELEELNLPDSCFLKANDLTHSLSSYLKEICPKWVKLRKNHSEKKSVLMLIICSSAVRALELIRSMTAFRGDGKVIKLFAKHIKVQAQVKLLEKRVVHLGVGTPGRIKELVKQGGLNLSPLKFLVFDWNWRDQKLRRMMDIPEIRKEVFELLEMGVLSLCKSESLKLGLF
Sequence of UniProt Q9Y315 (Q9Y315 whole entry, looked up): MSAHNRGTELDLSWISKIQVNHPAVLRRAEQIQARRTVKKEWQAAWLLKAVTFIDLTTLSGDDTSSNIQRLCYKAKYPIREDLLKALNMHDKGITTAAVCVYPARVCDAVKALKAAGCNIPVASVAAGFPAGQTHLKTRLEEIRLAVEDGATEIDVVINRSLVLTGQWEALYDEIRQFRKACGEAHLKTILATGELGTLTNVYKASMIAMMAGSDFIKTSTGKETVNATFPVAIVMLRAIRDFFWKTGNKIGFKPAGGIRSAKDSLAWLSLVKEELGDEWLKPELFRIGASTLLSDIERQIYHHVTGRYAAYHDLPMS
Sequence of UniProt P48730 (P48730 whole entry, looked up): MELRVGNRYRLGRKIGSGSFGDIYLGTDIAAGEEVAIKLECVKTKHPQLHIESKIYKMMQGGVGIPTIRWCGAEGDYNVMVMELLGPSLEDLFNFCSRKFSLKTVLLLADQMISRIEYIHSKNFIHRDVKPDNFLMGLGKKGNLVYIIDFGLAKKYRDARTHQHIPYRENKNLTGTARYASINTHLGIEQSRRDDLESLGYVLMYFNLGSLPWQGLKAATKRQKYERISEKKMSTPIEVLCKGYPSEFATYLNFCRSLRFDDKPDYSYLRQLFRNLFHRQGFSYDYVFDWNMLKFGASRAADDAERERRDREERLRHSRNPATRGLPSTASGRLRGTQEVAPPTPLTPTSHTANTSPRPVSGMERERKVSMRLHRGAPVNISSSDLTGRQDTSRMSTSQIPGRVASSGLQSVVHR
Sequence of UniProt Q8NF50 (Q8NF50 whole entry, looked up): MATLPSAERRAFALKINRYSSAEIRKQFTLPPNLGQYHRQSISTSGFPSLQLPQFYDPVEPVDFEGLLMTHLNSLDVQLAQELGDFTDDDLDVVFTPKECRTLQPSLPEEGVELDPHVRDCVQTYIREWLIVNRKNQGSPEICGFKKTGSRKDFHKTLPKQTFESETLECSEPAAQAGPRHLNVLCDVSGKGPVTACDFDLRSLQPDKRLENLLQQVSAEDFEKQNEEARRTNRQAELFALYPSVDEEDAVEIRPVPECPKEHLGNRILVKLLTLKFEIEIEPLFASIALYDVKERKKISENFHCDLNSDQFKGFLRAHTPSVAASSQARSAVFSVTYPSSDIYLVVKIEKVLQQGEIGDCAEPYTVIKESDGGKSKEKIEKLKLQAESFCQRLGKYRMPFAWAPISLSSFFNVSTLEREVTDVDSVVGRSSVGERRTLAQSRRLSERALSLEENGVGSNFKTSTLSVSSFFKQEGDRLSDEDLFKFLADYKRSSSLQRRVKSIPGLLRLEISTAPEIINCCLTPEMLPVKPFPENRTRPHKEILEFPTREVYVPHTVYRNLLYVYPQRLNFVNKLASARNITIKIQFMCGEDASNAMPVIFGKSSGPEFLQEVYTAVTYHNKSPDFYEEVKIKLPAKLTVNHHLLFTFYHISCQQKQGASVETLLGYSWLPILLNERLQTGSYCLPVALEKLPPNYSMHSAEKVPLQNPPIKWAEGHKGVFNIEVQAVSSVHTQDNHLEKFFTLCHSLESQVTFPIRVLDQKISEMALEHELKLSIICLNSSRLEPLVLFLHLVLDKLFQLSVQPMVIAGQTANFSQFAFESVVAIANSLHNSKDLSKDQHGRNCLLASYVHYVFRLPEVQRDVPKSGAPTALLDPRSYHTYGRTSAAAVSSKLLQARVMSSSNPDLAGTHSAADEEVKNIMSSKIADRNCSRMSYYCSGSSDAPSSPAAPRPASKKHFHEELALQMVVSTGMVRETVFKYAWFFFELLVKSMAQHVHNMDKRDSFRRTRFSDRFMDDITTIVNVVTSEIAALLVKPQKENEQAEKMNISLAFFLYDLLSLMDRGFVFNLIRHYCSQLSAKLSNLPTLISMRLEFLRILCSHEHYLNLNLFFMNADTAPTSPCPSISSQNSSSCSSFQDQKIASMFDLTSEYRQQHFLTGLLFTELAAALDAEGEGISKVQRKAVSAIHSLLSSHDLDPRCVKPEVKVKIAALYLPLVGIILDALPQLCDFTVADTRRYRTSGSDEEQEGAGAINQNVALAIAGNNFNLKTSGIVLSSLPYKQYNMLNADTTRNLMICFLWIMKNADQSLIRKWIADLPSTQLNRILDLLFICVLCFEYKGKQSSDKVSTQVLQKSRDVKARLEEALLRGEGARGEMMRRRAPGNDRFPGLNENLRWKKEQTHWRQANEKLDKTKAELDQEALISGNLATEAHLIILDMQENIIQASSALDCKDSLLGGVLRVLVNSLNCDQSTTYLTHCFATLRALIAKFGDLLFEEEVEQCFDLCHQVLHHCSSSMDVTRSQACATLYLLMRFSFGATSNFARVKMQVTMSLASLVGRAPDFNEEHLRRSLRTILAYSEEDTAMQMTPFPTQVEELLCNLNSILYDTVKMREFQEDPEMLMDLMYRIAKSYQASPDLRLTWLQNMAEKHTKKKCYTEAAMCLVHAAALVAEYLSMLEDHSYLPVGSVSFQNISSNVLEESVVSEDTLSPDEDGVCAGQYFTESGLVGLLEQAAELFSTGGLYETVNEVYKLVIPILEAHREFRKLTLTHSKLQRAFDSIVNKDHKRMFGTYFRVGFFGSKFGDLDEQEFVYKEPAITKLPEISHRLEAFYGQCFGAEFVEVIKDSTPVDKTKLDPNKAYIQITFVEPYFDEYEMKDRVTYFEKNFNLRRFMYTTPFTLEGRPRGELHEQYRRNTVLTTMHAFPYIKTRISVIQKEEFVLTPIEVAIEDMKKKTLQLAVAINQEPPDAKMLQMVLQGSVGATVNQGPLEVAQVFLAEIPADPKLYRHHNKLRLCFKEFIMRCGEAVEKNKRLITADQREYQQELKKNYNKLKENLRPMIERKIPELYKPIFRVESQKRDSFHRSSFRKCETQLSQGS

As to DERA (UniProt Q9Y315), the log2 fold change in [1] was 0.037; in assay [2], -0.027; in assay [3], 0.057; in assay [4], 0.006; in assay [5], -0.017; in assay [6], -0.008. The log2 fold change was 0.08 in [7], -0.017 in assay [8], -0.021 in [9] and 0 in [10].
Take CSNK1D (UniProt P48730): the log2 fold change was 0.199 in assay [1]; -0.384 in [2]; 0.028 in [3]; -0.551 (active) in assay [4]; -0.059 in assay [5]; -0.049 in assay [6]. Moreover, the log2 fold change was -0.139 in assay [7], 0.021 in assay [8] and 0.072 in [9].
On to COTL1 (UniProt Q14019), for which the log2 fold change was 0.021 in assay [1]; 0.003 in assay [2]; 0.024 in assay [3]; 0.031 in [4]; 0.023 in assay [5]; 0.017 in assay [6]. For the same target, the log2 fold change in assay [7] is 0.055; in [8], -0.075; in assay [9], -0.028; in [10], -0.011.
For the target CSDE1 isoform 4 (UniProt O75534), the log2 fold change was 0.01 in assay [1]; -0.018 in assay [2]; -0.012 in assay [3]; 0.001 in assay [4]; 0.048 in assay [5]; 0.014 in assay [6]. Further, the log2 fold change in [7] was 0.012; in [8], 0.041; in assay [9], -0.009; in [10], -0.016.
As for CXXC1 isoform 2 (UniProt Q9P0U4), the log2 fold change in [1] is 0.032; in [2], 0.029; in assay [3], -0.504; in assay [4], 0.026; in [5], -0.191; in assay [6] it was -0.159. The log2 fold change in assay [7] is -0.039; in assay [8] it was -0.013; in assay [9] it was -0.021; in [10] it was 0.082.
With DHRS3 (UniProt O75911), the log2 fold change in assay [1] is 0.007; in [2] it was 0.005; in [3] it was 0.23 (active); in assay [4] it was -0.028; in [5] it was 0.024; in assay [6], -0.031. Moreover, the log2 fold change in assay [7] is 0.06; in assay [8], 0.019; in assay [9], -0.078; in [10] it was -0.044.
CYCS (UniProt P99999): the log2 fold change is 0.014 in [1]; -0.038 in assay [2]; 0.001 in assay [3]; 0.008 in assay [4]; -0.037 in assay [5]; 0.035 in assay [6]. The log2 fold change in assay [7] is 0.015; in [8] it was -0.003; in assay [9] it was -0.015; in assay [10] it was 0.022.
On to DOCK8 (UniProt Q8NF50), for which the log2 fold change in [1] was -0.007; in assay [2], -0.023; in assay [3], -0.045; in [4], 0.04; in assay [5], 0.058; in [6], -0.053. Further, the log2 fold change in [7] was -0.033; in [8] it was 0.032; in [9] it was 0.016; in assay [10], 0.
For the target CMSS1 (UniProt Q9BQ75), the log2 fold change is -0.025 in [1]; 0.014 in assay [2]; -0.019 in [3]; 0 in assay [4]; 0.014 in [5]; 0.023 in [6]. For the same target, the log2 fold change in assay [7] is 0.06; in assay [8] it was 0.013; in [9] it was 0.004; in [10], 0.031.
Regarding DGCR8 (UniProt Q8WYQ5), the log2 fold change in assay [1] was -0.01; in assay [2], -0.002; in assay [3] it was -0.061; in assay [4], -0.029; in [5], -0.02; in [6] it was -0.007. The log2 fold change is 0.03 in assay [7], -0.032 in [8], -0.048 in assay [9] and 0.003 in assay [10].
DICER1 (UniProt Q9UPY3): the log2 fold change in [1] was 0.014; in assay [2], -0.014; in [3], -0.005; in assay [4], 0.045; in assay [5] it was -0.03; in [6], -0.072. Also, the log2 fold change in assay [7] was 0; in assay [8] it was 0.051; in [9], 0.045; in [10], -0.068.
In the case of CKS1B (UniProt P61024), the log2 fold change is -0.03 in assay [1]; 0.04 in assay [2]; 0.065 in assay [3]; -0.066 in [4]; 0.011 in assay [5]; 0.069 in assay [6]. Moreover, the log2 fold change in assay [7] was 0.106; in assay [8], -0.051; in [9], 0; in assay [10] it was 0.11.
As for CUX1 isoform 3 (UniProt P39880), the log2 fold change in assay [1] was -0.029; in assay [2], 0.026; in assay [3], -0.04; in assay [4], 0.012; in assay [5] it was 0.006; in assay [6], -0.02. The log2 fold change was -0.057 in assay [7], 0.006 in [8], 0.03 in assay [9] and -0.015 in assay [10].
COG6 (UniProt Q9Y2V7): the log2 fold change in assay [1] is 0.004; in [2], 0.038; in [3] it was -0.085; in assay [4], -0.041; in [5], -0.005; in assay [6], -0.068. The log2 fold change in assay [7] was -0.045; in [8], -0.016; in [9], -0.008; in assay [10], -0.06.
Turning to CIP2A (UniProt Q8TCG1), the log2 fold change in assay [1] was -0.006; in assay [2], 0.02; in assay [3] it was -0.107; in assay [4] it was 0.024; in assay [5], 0.054; in [6], -0.123. In addition, the log2 fold change in assay [7] is 0.01; in [8] it was 0.019; in [9], 0.032; in [10], -0.014.

(Values after the supplement of paper PMC10849652.)
